# The supplement of paper PMC8728848
# About 410 targets per protein were measured; listed, in parts, are those with the strongest signals and a random draw of the rest.
# Tests used:
# Assay in all cases: glycan array binding signal (z-score within array); higher = stronger binding
# Settings in all cases: glycan notation: IUPAC condensed, linker removed
# [1] = molecular target: Fuc(a1-2)Gal(b1-3)GlcNAc(b1-2)Man(a1-3)[Fuc(a1-2)Gal(b1-3)GlcNAc(b1-2)Man(a1-6)]Man(b1-4)GlcNAc(b1-4)GlcNAc
# In short: (§1)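 From the Consortium for Functional Glycomics database, 3228 arrays were curated, keeping only those whose protein sequence was available. Binding is given as a within-array Z-score averaged across arrays sharing a protein sequence and across linkers. Negative Z-scores can be read as non-binding.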
# [2] = molecular target: Fuc(a1-2)Gal(b1-3)GlcNAc(b1-3)[Neu5Ac(a2-6)Gal(b1-4)GlcNAc(b1-6)]Gal(b1-4)Glc
# In short: as §1
# [3] = molecular target: Fuc(a1-2)Gal(b1-4)Fuc(a1-3)]GlcNAc(b1-2)Man(a1-3)[Fuc(a1-2)Gal(b1-4)[Fuc(a1-3)]GlcNAc(b1-2)Man(a1-6)]Man(b1-4)GlcNAc(b1-4)GlcNAc
# In short: as §1
# [4] = molecular target: Fuc(a1-2)Gal(b1-4)GlcNAc(b1-3)[Fuc(a1-2)Gal(b1-4)GlcNAc(b1-6)]GalNAc
# In short: as §1
# [5] = molecular target: Fuc(a1-2)[Gal(a1-3)]Gal(b1-4)[Fuc(a1-3)]GlcNAc
# In short: as §1
# [6] = molecular target: Fuc(a1-2)[GalNAc(a1-3)]Gal(b1-4)GlcNAc(b1-3)Gal(b1-4)GlcNAc
# In short: as §1
# [7] = molecular target: Fuc(a1-2)[GalNAc(a1-3)]Gal(b1-4)GlcNAc(b1-3)[Fuc(a1-2)[GalNAc(a1-3)]Gal(b1-4)GlcNAc(b1-6)]GalNAc
# In short: as §1
# [8] = molecular target: Fuc(a1-2)[GalNAc(a1-3)]Gal(b1-4)[Fuc(a1-3)]GlcNAc(b1-3)GalNAc
# In short: as §1
# [9] = molecular target: Fuc(a1-2)[GalNAc(a1-4)]Gal(b1-4)GlcNAc
# In short: as §1
# [10] = molecular target: Fuc(a1-3)[Gal(b1-4)]GlcNAc(b1-2)Man(a1-3)[Fuc(a1-3)[Gal(b1-4)]GlcNAc(b1-2)Man(a1-6)]Man(b1-4)GlcNAc(b1-4)[Fuc(a1-6)]GlcNAc
# In short: as §1
# [11] = molecular target: Fuc(a1-3)[Gal(b1-4)]GlcNAc(b1-3)Gal(b1-4)[Fuc(a1-3)]GlcNAc
# In short: as §1
# [12] = molecular target: Gal(a1-3)Gal(b1-3)GlcNAc(b1-3)GalNAc
# In short: as §1
# [13] = molecular target: Gal(b1-3)GlcNAc(a1-3)Gal(b1-4)GlcNAc
# In short: as §1
# [14] = molecular target: Gal(b1-3)GlcNAc(b1-6)[Gal(b1-3)]GalNAc
# In short: as §1
# [15] = molecular target: Gal(b1-3)[Fuc(a1-4)]GlcNAc(b1-2)Man(a1-3)[Gal(b1-3)[Fuc(a1-4)]GlcNAc(b1-2)Man(a1-6)]Man(b1-4)GlcNAc(b1-4)[Fuc(a1-6)]GlcNAc
# In short: as §1
# [16] = molecular target: Gal(b1-4)GlcNAc(b1-2)Man(a1-3)[GlcNAc(b1-4)][Gal(b1-4)GlcNAc(b1-2)Man(a1-6)]Man(b1-4)GlcNAc(b1-4)GlcNAc
# In short: as §1
# [17] = molecular target: Gal(b1-4)GlcNAc(b1-3)Gal(b1-4)GlcNAc(b1-2)Man(a1-3)[Gal(b1-4)GlcNAc(b1-3)Gal(b1-4)GlcNAc(b1-2)Man(a1-6)]Man(b1-4)GlcNAc(b1-4)GlcNAc
# In short: as §1
# [18] = molecular target: Gal(b1-4)GlcNAc(b1-3)Gal(b1-4)GlcNAc(b1-3)GalNAc
# In short: as §1
# [19] = molecular target: Gal(b1-4)GlcNAc(b1-3)Gal(b1-4)GlcNAc(b1-3)[Gal(b1-4)GlcNAc(b1-3)Gal(b1-4)GlcNAc(b1-6)]GalNAc
# In short: as §1
# [20] = molecular target: Gal3S(b1-3)[Fuc(a1-4)]GlcNAc
# In short: as §1
# [21] = molecular target: Gal3S(b1-4)Glc
# In short: as §1
# [22] = molecular target: Gal3S4S(b1-4)GlcNAc
# In short: as §1
# [23] = molecular target: Gal6S(b1-4)GlcNAc6S
# In short: as §1
# [24] = molecular target: GalNAc(a1-3)GalNAc
# In short: as §1
# [25] = molecular target: GalNAc(a1-3)GalNAc(b1-3)Gal(a1-4)Gal(b1-4)Glc
# In short: as §1
# [26] = molecular target: GalNAc(b1-3)Gal
# In short: as §1
# [27] = molecular target: GalNAc3S(b1-4)GlcNAc
# In short: as §1
# [28] = molecular target: GlcNAc(b1-3)Gal(b1-4)GlcNAc(b1-2)Man(a1-3)[GlcNAc(b1-3)Gal(b1-4)GlcNAc(b1-2)Man(a1-6)]Man(b1-4)GlcNAc(b1-4)GlcNAc
# In short: as §1
# [29] = molecular target: GlcNAc(b1-3)Gal(b1-4)GlcNAc(b1-3)Gal(b1-4)GlcNAc(b1-3)Gal(b1-4)GlcNAc(b1-2)Man(a1-3)[GlcNAc(b1-3)Gal(b1-4)GlcNAc(b1-3)Gal(b1-4)GlcNAc(b1-3)Gal(b1-4)GlcNAc(b1-2)Man(a1-6)]Man(b1-4)GlcNAc(b1-4)[Fuc(a1-6)]GlcNAc
# In short: as §1
# [30] = molecular target: GlcNAc(b1-3)Gal(b1-4)GlcNAc(b1-6)[GlcNAc(b1-3)Gal(b1-3)]GalNAc
# In short: as §1
# [31] = molecular target: GlcNAc(b1-3)[GlcNAc(b1-4)][GlcNAc(b1-6)]GlcNAc
# In short: as §1
# [32] = molecular target: GlcNAc(b1-4)GlcNAc(b1-4)GlcNAc(b1-4)GlcNAc(b1-4)GlcNAc
# In short: as §1
# [33] = molecular target: GlcNAc(b1-4)GlcNAc(b1-4)GlcNAc(b1-4)GlcNAc(b1-4)GlcNAc(b1-4)GlcNAc
# In short: as §1
# [34] = molecular target: Man(a1-3)[Man(a1-6)]Man(a1-6)[Man(a1-2)Man(a1-3)]Man(b1-4)GlcNAc(b1-4)GlcNAc
# In short: as §1
# [35] = molecular target: Man(a1-3)[Man(a1-6)]Man(b1-4)GlcNAc(b1-4)[Fuc(a1-6)]GlcNAc
# In short: as §1
# [36] = molecular target: MurNAc(b1-4)GlcNAc
# In short: as §1
# [37] = molecular target: Neu5Ac(a2-3)Gal(b1-3)GalNAc(b1-4)[Neu5Ac(a2-8)Neu5Ac(a2-3)]Gal(b1-4)Glc
# In short: as §1
# [38] = molecular target: Neu5Ac(a2-3)Gal(b1-3)GlcNAc(b1-3)Gal(b1-3)GlcNAc
# In short: as §1
# [39] = molecular target: Neu5Ac(a2-3)Gal(b1-4)GlcNAc(b1-3)Gal(b1-3)GlcNAc
# In short: as §1
# [40] = molecular target: Neu5Ac(a2-3)Gal(b1-4)GlcNAc(b1-3)Gal(b1-4)GlcNAc(b1-2)Man(a1-3)[Neu5Ac(a2-3)Gal(b1-4)GlcNAc(b1-3)Gal(b1-4)GlcNAc(b1-2)Man(a1-6)]Man(b1-4)GlcNAc(b1-4)GlcNAc
# In short: as §1
# [41] = molecular target: Neu5Ac(a2-3)Gal(b1-4)GlcNAc(b1-3)Gal(b1-4)GlcNAc(b1-3)Gal(b1-4)GlcNAc(b1-2)Man(a1-3)[Neu5Ac(a2-3)Gal(b1-4)GlcNAc(b1-3)Gal(b1-4)GlcNAc(b1-3)Gal(b1-4)GlcNAc(b1-2)Man(a1-6)]GalNAc
# In short: as §1
# [42] = molecular target: Neu5Ac(a2-3)[GalNAc(b1-4)]Gal(b1-4)GlcNAc
# In short: as §1
# [43] = molecular target: Neu5Ac(a2-3)[Neu5Ac(a2-6)]GalNAc
# In short: as §1
# [44] = molecular target: Neu5Ac(a2-6)Gal(b1-4)GlcNAc
# In short: as §1
# [45] = molecular target: Neu5Ac(a2-6)Gal(b1-4)GlcNAc(b1-3)Gal(b1-4)GlcNAc(b1-3)[Neu5Ac(a2-6)Gal(b1-4)GlcNAc(b1-3)Gal(b1-4)GlcNAc(b1-6)]GalNAc
# In short: as §1
# [46] = molecular target: Neu5Ac(a2-6)GalNAc
# In short: as §1
# [47] = molecular target: Neu5Ac(a2-8)Neu5Ac(a2-3)Gal(b1-3)GalNAc(b1-4)[Neu5Ac(a2-3)]Gal(b1-4)Glc
# In short: as §1
# [48] = molecular target: Neu5Ac(a2-8)Neu5Ac(a2-8)Neu5Ac(a2-3)[Gal(b1-3)GalNAc(b1-4)]Gal(b1-4)Glc
# In short: as §1
# [49] = molecular target: Neu5Ac(a2-8)Neu5Ac(a2-8)Neu5Ac(a2-3)[GalNAc(b1-4)]Gal(b1-4)Glc
# In short: as §1
# [50] = molecular target: Neu5Ac(b2-6)GalNAc
# In short: as §1
# [51] = molecular target: Neu5Ac9Ac(a2-3)Gal(b1-3)GlcNAc
# In short: as §1
# [52] = molecular target: Neu5Gc(a2-3)Gal(b1-4)GlcNAc(b1-3)Gal(b1-4)GlcNAc(b1-2)Man(a1-3)[Neu5Gc(a2-3)Gal(b1-4)GlcNAc(b1-3)Gal(b1-4)GlcNAc(b1-2)Man(a1-6)]Man(b1-4)GlcNAc(b1-4)GlcNAc
# In short: as §1
# [53] = molecular target: Neu5Gc(a2-3)Gal(b1-4)[Fuc(a1-3)]GlcNAc
# In short: as §1
# [54] = molecular target: Neu5Gc(a2-8)Neu5Gc(a2-3)Gal(b1-4)GlcNAc(b1-3)Gal(b1-4)GlcNAc
# In short: as §1
binder,measurement,setting,value
LFA (Limax flavus) (protein) MSVLFLAASFLLLASFELVAAQGCPRQDPGDWIVIQRRLNADVNFYRGWADYKHGFGDLRCNFWLGNEKIHQLTSHGRYKLRVEFTFNNKSYFAEYSTFKILGEADKYKLQVGGYSGNAGDALTFHNGMAFSTNDRDNDADSIDCAKVYHGAWWYKTCHESNLNGKWGSKKYGEGLNWKAKTTFTATATSSLLKIKALK,glycan array binding signal (z-score),[1],0.702
same,glycan array binding signal (z-score),[2],-0.319
same,glycan array binding signal (z-score),[3],1.54
same,glycan array binding signal (z-score),[4],-0.186
same,glycan array binding signal (z-score),[5],-0.137
same,glycan array binding signal (z-score),[6],-0.192
same,glycan array binding signal (z-score),[7],-0.241
same,glycan array binding signal (z-score),[8],-0.214
same,glycan array binding signal (z-score),[9],3.52
same,glycan array binding signal (z-score),[10],-0.15
same,glycan array binding signal (z-score),[11],-0.217
same,glycan array binding signal (z-score),[12],0.016
same,glycan array binding signal (z-score),[13],-0.103
same,glycan array binding signal (z-score),[14],-0.21
same,glycan array binding signal (z-score),[15],0.669
same,glycan array binding signal (z-score),[16],0.181
same,glycan array binding signal (z-score),[17],2.97
same,glycan array binding signal (z-score),[18],2.68
same,glycan array binding signal (z-score),[19],2.39
same,glycan array binding signal (z-score),[20],-0.306
same,glycan array binding signal (z-score),[21],-0.271
same,glycan array binding signal (z-score),[22],-0.218
same,glycan array binding signal (z-score),[23],-0.066
same,glycan array binding signal (z-score),[24],3.66
same,glycan array binding signal (z-score),[25],13.1
same,glycan array binding signal (z-score),[26],-0.195
same,glycan array binding signal (z-score),[27],-0.277
same,glycan array binding signal (z-score),[28],-0.217
same,glycan array binding signal (z-score),[29],0.314
same,glycan array binding signal (z-score),[30],-0.285
same,glycan array binding signal (z-score),[31],-0.405
same,glycan array binding signal (z-score),[32],2.87
same,glycan array binding signal (z-score),[33],5.81
same,glycan array binding signal (z-score),[34],3.26
same,glycan array binding signal (z-score),[35],0.24
same,glycan array binding signal (z-score),[36],-0.363
same,glycan array binding signal (z-score),[37],-0.184
same,glycan array binding signal (z-score),[38],-0.139
same,glycan array binding signal (z-score),[39],-0.206
same,glycan array binding signal (z-score),[40],2.77
same,glycan array binding signal (z-score),[41],4.29
same,glycan array binding signal (z-score),[42],0.019
same,glycan array binding signal (z-score),[43],1.01
same,glycan array binding signal (z-score),[44],-0.176
same,glycan array binding signal (z-score),[45],2.5
same,glycan array binding signal (z-score),[46],-0.345
same,glycan array binding signal (z-score),[47],-0.229
same,glycan array binding signal (z-score),[48],-0.353
same,glycan array binding signal (z-score),[49],0.236
same,glycan array binding signal (z-score),[50],-0.284
same,glycan array binding signal (z-score),[51],-0.339
same,glycan array binding signal (z-score),[52],-0.166
same,glycan array binding signal (z-score),[53],-0.306
same,glycan array binding signal (z-score),[54],-0.237
